Out of some 360,000 compounds screened, about 11,000 (3.1%) were called active. Not shown: some 4% with an inconclusive outcome. The call rests on the fitted dose curve; in most records, active means well fitted inhibition curve with a large enough effect; inconclusive means small, poorly fitted or top-dose-only effect; inactive means no such curve, though single readings can be large or run the other way. What follows is part of a selection rich in actives, with near analogues and random picks from the rest. A call without a number means that no potency is given here.
Each molecule was assayed against Schistosoma mansoni thioredoxin glutathione reductase (TGR) (UniProt Q962Y6) (assay: qHTS Assay for the Inhibitors of Schistosoma Mansoni Peroxiredoxins). Conditions: purified TGR, DTNB reduction, TNB absorbance 405 nm; series mostly up to 114 µM.
In short: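 Kinetic colorimetric format: TGR-catalysed, NADPH-driven DTNB reduction monitored via TNB absorbance. Enzyme dispensed at 20 nM; compound exposure 15 min at room temperature before reaction start.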
Further: nearly all actives have a fitted effect of over 60% in size.
Potency means the concentration at half of the fitted maximal effect.

Compound | Potency
O=C1C(=O)N(CCN2CCOCC2)C(c2cccc(Cl)c2)/C1=C(/O)c1ccc2c(c1)OCO2 (stereo not drawn) | 50.1 µM (active)
CCOc1ccc(N(CC)S(=O)(=O)N2CCCC(C(=O)Nc3ccc(C(C)=O)cc3)C2)cc1 (stereo not drawn) | inactive
CCOC(=O)c1c(NC(=O)CCl)sc(C(=O)N(CC)CC)c1C | 35.5 µM (active)
O=CN1CCN(C2CC(=O)N(c3ccc4c(c3)OCO4)C2=O)CC1 (stereo not drawn) | 44.7 µM (active)
CCC(CC)c1nn2cc(-c3ccccc3)nc2s1 | inactive
COc1ccc(N2C(=O)CC(N3CCC(C(N)=O)CC3)C2=O)cc1 (stereo not drawn) | 14.1 µM (active)
COc1ccc(OCC(=O)Nc2cccc(C(=O)OCc3cc(=O)n4nc(C)sc4n3)c2)cc1 | inactive
COc1cc(C(=S)N2CCOCC2)ccc1O | inactive
Cc1ccccc1NC(=O)Cn1c(=O)n(CCc2ccccc2)c(=O)c2ccccc21 | inactive
Cc1cccc(OCC(=O)N(Cc2ccc(C(C)C)cc2)Cc2ccco2)c1C | inactive
O=C1CN(C(=O)COC(=O)C2CC(=O)N(Cc3ccco3)C2)c2ccccc2N1 (stereo not drawn) | 39.8 µM (active)
COc1cccc(CNC(=O)Cn2c(=O)c3cccn3c3ccc(F)cc32)c1OC | inactive
CCC(=O)N1CCc2cc(Br)cc(S(=O)(=O)NCc3ccc(Cl)cc3)c21 | inactive
O=C(COc1ccccc1F)Nc1ccc(C(=O)OCc2cc(=O)n3nc(C4CC4)sc3n2)cc1 | inactive
Cc1ccc(C2Nc3cccc4cccc(c34)N2)cc1 | 17.8 µM (active)
CN(Cc1cccs1)C(=O)Cc1c[nH]c2ccccc12 | inactive
O=C(NC1CCCC1)C(c1ccco1)N(C(=O)c1ccco1)c1ccc(F)cc1 (stereo not drawn) | inactive
Cc1ccc(CC2CC(=O)N(c3cc(C)ccc3C)C2=O)cc1 (stereo not drawn) | inactive
CCc1cc(=O)oc2c(C)c(OCC(=O)NCCN3CCOCC3)ccc12 | inactive
O=c1[nH]c(O)c(C=Nc2cc(F)cc(F)c2)c(=O)[nH]1 | inactive
C=CCN(N=Nc1cccc([N+](=O)[O-])c1)c1cccc([N+](=O)[O-])c1 | 20 µM (active)
O=C(NC1CCN(Cc2ccccc2)CC1)c1ccc(Cn2c(=O)c3ccccc3n(Cc3cccc(F)c3)c2=O)cc1 | inactive
COc1ccc(CCNC(=O)CCCn2c(=O)c3ccccc3n(Cc3ccc(F)cc3Cl)c2=O)cc1OC | inactive
Cc1nn(C)c(C)c1CN(C(=O)CCc1nnc(Cc2c[nH]c3ccccc23)o1)C(C)C | 35.5 µM (active)
COc1cc(Cl)ccc1Nc1ncc(C(=O)N2CCN(c3ccccc3OC)CC2)c2ccccc12 | inactive

Compound | Potency
COc1ccc(OC)c(NC(=O)CSC2=Nc3ccccc3C3=NC(CC(=O)NCCc4ccccc4)C(=O)N23)c1 (stereo not drawn) | inactive
COc1cccc(NC(=O)C(=O)NCC(c2ccc3c(c2)OCO3)N2CCN(C)CC2)c1 (stereo not drawn) | inactive
O=S(=O)(c1ccc(SCc2ccccc2)nc1)N1CCCCCC1 | inactive
COc1ccccc1C(=O)N/C(=C/c1ccco1)C(=O)Nc1ccc(C(=O)O)cc1 | 50.1 µM (active)
COc1ccc(-c2cc(C(=O)N(C)CC(=O)Nc3ccccc3Cl)c3ccccc3n2)cc1OC | inactive
Cc1ccc(C)c(Cn2c(=O)n(CCC(=O)NCc3ccc4c(c3)OCO4)c(=O)c3sccc32)c1 | inactive
CC(=O)Nc1ccc(S(=O)(=O)N2CCn3cccc3C2C)cc1 (stereo not drawn) | 44.7 µM (active)
COC(=O)NNC1=CC(=O)CC(C)(C)C1 | inactive
CCCC(O)(CCC)C(=O)NN(C(=O)CCl)c1cccc(C)c1 | 25.1 µM (active)
O=C(NCCc1ccccc1)c1ccc2c(c1)N(Cc1ccc(F)cc1)C(=O)c1ccccc1S2(=O)=O | inactive
COc1ccc(S(=O)(=O)NCCSc2nnnn2-c2ccccc2)cc1 | inactive
CCOC(=O)c1ccc(-c2ccc(/C=C(\C#N)C(=O)Nc3ccc(OCC)cc3)o2)cc1 | inactive
COc1cc(CN(CC2CCCO2)C(=O)c2ccccc2F)cc(OC)c1OC (stereo not drawn) | inactive
O=C(NCc1ccco1)c1ccc([N+](=O)[O-])cc1Cl | inactive
CCOC(=O)N1CCC(NC(=O)c2cnn(-c3cccc(C)c3)c2C2CCN(C(=O)OC(C)(C)C)CC2)CC1 | inactive
CCOc1ccc(OCC)c(NC(=O)c2c(C)nn(-c3ccccc3)c2-n2cccc2)c1 | inactive
COc1ccc(NC(=O)CSc2nccn2Cc2ccc3c(c2)OCO3)cc1 | inactive
C=Cn1c(C(=O)O)ccc1-c1ccc(OC)cc1 | inactive
CCc1nnc(SCc2nc(-c3cccc(C)c3)oc2C)c2cc3sc(C)cc3n12 | inactive
C=Cc1ccc(Cn2c(C(=O)OC)cc3sc(C)cc32)cc1 | inactive
Cc1cccc(NC(=O)CSc2ncc(-c3ccccc3)[nH]2)c1C | inactive
COc1ccc(CNC(=O)C2=Cc3cccc(OC)c3OC2)cc1OC | inactive
CC(C)CN(CC(C)C)C(=O)CN1c2cccc3cccc(c23)S1(=O)=O | inactive
CCOC(=O)c1ccc(NC(=O)c2ncn(-c3ccccc3)n2)cc1 | inactive
Cn1c(=O)[nH]c(=O)c2c1nc(NCCc1ccccc1)n2Cc1ccc(F)cc1 | inactive

Compound | Potency
COc1ccc(-c2nc(C)c(CCNC(=O)c3ccc(C(F)(F)F)cc3)s2)cc1OC | inactive
CCCCC(CC)CNC(=O)C(=O)C1C(=O)Nc2ccccc21 (stereo not drawn) | inactive
Cc1cc(NC(=O)C2CCC(CNS(=O)(=O)c3ccc(Br)s3)CC2)ccc1Br (stereo not drawn) | inactive
CCOc1ccc(CC(=O)NCCc2csc3nc(-c4ccccc4F)nn23)cc1 | inactive
Cc1ccc(NC(=O)Nc2sc3nc4n(c(=O)c3c2C)CCC(C)CC4)c(Cl)c1 (stereo not drawn) | inactive
Cc1ccc(CCNC(=O)c2ccc(CS(=O)(=O)Cc3cccc(C)c3)o2)cc1 | inactive
CCOC(=O)C1=C(c2ccccc2)Nc2ncnn2C1c1ccc(Cl)cc1 (stereo not drawn) | inactive
O=C(NCc1ccccn1)c1ccc2nc(-c3ccco3)c(-c3ccco3)nc2c1 | 0.891 µM (active)
CCOc1ccccc1C(=O)Nc1ccc2c(c1)N(C)C(=O)c1ccccc1S2 | inactive
Cc1ccc(NC(=O)c2cc(S(=O)(=O)NCCC3=CCCCC3)ccc2F)cc1C | inactive
CCOc1ccc(N(CC)S(=O)(=O)N2CCCC(C(=O)NCc3ccc(Cl)cc3)C2)cc1 (stereo not drawn) | inactive
Cc1ccc(C)c(NC(=O)Cn2ccn(-c3ccc(F)cc3)c(=O)c2=O)c1 | inactive
O=C(c1ccc2c(c1)N(Cc1ccc(Cl)cc1)C(=O)c1ccccc1S2(=O)=O)N1CCCCC1 | inactive
O=C(/C=C/c1ccccc1Cl)Nc1ccc(S(=O)(=O)Nc2ncccn2)cc1 | inactive
N#Cc1ccccc1S(=O)(=O)N1CCN(Cc2c(O)ccc3ccccc23)CC1 | 0.891 µM (active)
COc1ccc(-c2cn3c(n2)sc2cc(C(=O)Nc4ccccc4F)ccc23)cc1 | inactive
COc1cccc2sc(N(CCCN(C)C)C(=O)CCS(=O)(=O)c3ccccc3)nc12 | 2 µM (active)
CCn1c(SCC(=O)NCc2ccco2)nnc1-c1ccc(N)cc1 | inactive
CC(C)(C)c1ccc(C(=O)NCC(c2ccco2)S(=O)(=O)c2ccc(F)cc2)cc1 (stereo not drawn) | 11.2 µM (active)
Cc1ccc(-c2cc(C(=O)Oc3ccccc3Cl)no2)cc1C | inactive
Cc1ccc(C)c(NC(=O)CSC2=Nc3ccccc3N=C(c3ccc(F)cc3)C2)c1 | inactive
COc1cccc(N2C(=O)CC(N3CCc4ccccc4C3)C2=O)c1 (stereo not drawn) | 39.8 µM (active)
O=C1N=c2ccccc2=C/C1=C\c1c(O)[nH]c(=S)[nH]c1=O | 10 µM (active)
O=C(NCc1ccc(Cl)c(Cl)c1)c1cccnc1 | inactive
CO/N=C/c1ccc(N2CCN(C(=O)c3cccc(Cl)c3)CC2)c([N+](=O)[O-])c1 | inactive

Compound | Potency
CCN(CC(=O)Nc1ccc(C)c(S(=O)(=O)N(C)C)c1)Cc1ccccc1 | inactive
O=C(c1ccco1)N1CCN(CCOc2ccccc2)CC1 | inactive
CCOc1cc(NC(=O)CCl)c(OCC)cc1NC(C)=O | 44.7 µM (active)
COc1ccccc1NC(=O)c1cc(C2CC2)nc2c1c(C)nn2-c1ccc(C)cc1 | inactive
Cc1ccc(Cn2c(CNC(=O)Cc3cccc(C)c3)nc3cccnc32)cc1 | inactive
COc1ccccc1CCNC(=O)C(=O)NCCC1CCCCN1S(=O)(=O)c1cccs1 (stereo not drawn) | inactive
Cc1ccc(NC(=O)c2cccnc2C(=O)Nc2ccc(C)cc2)cc1 | inactive
O=C(Nc1nonc1-c1ccc(Cl)cc1)c1ccco1 | inactive
Cc1ccc(C)c(S(=O)(=O)n2cnc3ccccc32)c1 | inactive
FC(F)(F)c1cc(Nc2nc3ccccc3c3nncn23)ccc1Cl | inactive
O=C(CC1C(=O)N(c2ccccc2)C(=O)N1CCc1cccs1)Nc1ccc(F)cc1 (stereo not drawn) | inactive
Cc1ccc2nc(NC(=O)c3nc(SCc4ccccc4F)ncc3Cl)sc2c1 | inactive
COc1ccc(C(=O)CSc2c(C(C)C)cnc3c2c(=O)n(C)c(=O)n3C)cc1 | inactive
Cc1ccc(NC(=O)CSc2nnc3[nH]c(=O)cc(C)n23)cc1Cl | inactive
CCNC(=O)Cn1nc(C)n2c(cc3c(OC)cccc32)c1=O | inactive
C/C(=N\Nc1ncc(Cl)cc1Cl)c1ccc(S(=O)(=O)NCc2ccco2)cc1 | inactive
CCC(C)c1ccc(O)c(/C=N/O)c1 (stereo not drawn) | inactive
COC(c1ccccc1)c1nnc(CCC(=O)N2CCN(CCOc3ccccc3)CC2)o1 (stereo not drawn) | inactive
CNC(=O)C1CCN(S(=O)(=O)c2c(C)noc2/C=C/c2cccc(C)c2)CC1 | inactive
COc1ccc(Nc2ncc3c(n2)CCN(C(=O)OC(C)(C)C)C3)cc1 | inactive
CSc1ncccc1C(=O)Nc1ccc(C)cn1 | inactive
O=C(NCC(c1ccco1)N1CCc2ccccc21)c1cccc(F)c1 (stereo not drawn) | inactive
COc1ccccc1OCC(=O)Nc1nnc2n1CCS2 | inactive

— PubChem BioAssay AID485364 (National Center for Advancing Translational Sciences (NCATS), 2010)
